This is an account of results in PubChem BioAssay (NCATS).

Records with an inconclusive call do not appear. Active and inactive are the calls of the source. The call rests on the fitted dose curve; in most records, active means well fitted inhibition curve with a large enough effect; inconclusive means small, poorly fitted or top-dose-only effect; inactive means flat fitted curve, though single readings scatter.
Potency means the concentration at half of the fitted maximal effect.

This assay can be described thus: BET inhibitor-based combinations targeting novel dependencies in MECOM-rearranged (r) AML: AML-194 cell line (AID 2202237; further: nearly all actives have a fitted effect of over 40% in size;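 on viability (% of control): plate controls were vehicle wells for no effect and wells without cells for full effect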). Particulars: AML-194 (MECOM-r AML) viability, CellTiter-Glo, 48 h; series mostly up to 46 µM. The source says: Ecotropic viral insertion site 1 (EVI1) is located on chromosome 3q26.2 as part of the MECOM (MDS and EVI1 complex) locus. Under normal hematopoiesis, EVI1 is a regulator of hematopoietic stem cell maintenance and self-renewal and EVI1 levels decrease as the cells differentiate. In approximately 5-10% of de novo acute myeloid leukemia (AML) EVI1 is aberrantly expressed, including Chromosomal inv(3)(q21;q26.2) or t(3;3)(q21;q26.2) alterations (MECOM-r) that account for about 50% of AML with EVI1 overexpression 31. AMLs with high levels of EVI1 have a poor prognosis and an overall survival time averaging between 10-14 months. EVI1 overexpression confers resistance in leukemia cells, highlighting the need to develop new targeted therapies for EVI1 overexpressing AMLs.
Here, we performed an unbiased chemical drug screening by evaluating the single agent activity of a collection of 2,480 oncology-focused, approved and investigational drugs (NCATS Mechanism Interrogation Plates, MIPE v5.0) against a panel of seven AML cell lines. These included four MECOM-r cell-lines (AML-191, AML-194, UCSD-AML1 and HNT-34) and three non-MECOM-r AMLs (MV4-11, OCI-AML3 and SET-2). Exploiting the mechanistic redundancy built in the library, we identified target-level sensitivities in MECOM-r AML cells and relative activity as compared to other AML subtypes.
A collection of 2480 mechanistically annotated dugs (MIPE v5.0) was used to screen four 3q26.2 rearranged AML cell lines and three non-3q26.2 rearranged AML cell lines. This library purposely exploits redundancy by including multiple inhibitors of key onco-targets, while simultaneously encompassing mechanistic diversity, targeting more than 800 distinct mechanisms of action. Briefly, cells were seeded in 5 uL of growth media using a Multidrop Combi dispenser into 1536 well white polystyrene tissue culture treated plates (Corning) at a density of 500cells/well. For each cell-line, for each of the 2480 drugs in MIPE v5.0 library, an 11-point dose curve was generated via a 1536 pin-tool. Plates were incubated for 48 hr at standard incubator conditions, covered by a stainless steel gasketed lid to prevent evaporation. Cell viability was determined by luminescence based, Cell Titer Glo assay (Promega). In detail, 3 uL of Cell Titer Glo were added to each well and plates were incubated at room temperature for 15 min with a stainless-steel lid in place. Luminescence readings were taken using a Viewlux (PerkinElmer) with a 2 s exposure time per plate. Compound dose-response curves were normalized to DMSO and empty well controls on each plate. Quantitative drug activity data from dose-response curves was determined utilizing area Under the Curve (AUC) and Z-transformed AUC (Z-AUC, a mean-centering transformation applied to each individual cell-line screened).
Regarding `CC(C)C1CCC(C(=O)N[C@H](Cc2ccccc2)C(=O)O)CC1` (stereo not given in full), the Potency result was “inactive”.
Take `COc1cc(OC)c(NC(=O)Nc2cc(C)on2)cc1Cl`: the Potency entry is “inactive”.
The same measure, in the same setting: with `CSC[C@H]1CN(Cc2c[nH]c3c(N)ncnc23)C[C@@H]1O` the entry was “inactive”; with `COc1cc([C@@H]2c3cc4c(cc3[C@@H](O[C@@H]3O[C@@H]5CO[C@@H](c6cccs6)O[C@H]5[C@H](O)[C@H]3O)[C@H]3COC(=O)[C@H]23)OCO4)cc(OC)c1O`, 0.372 µM (active); with `Cc1cnc(NC(=O)c2cc(Oc3cnc(C(=O)N(C)C)nc3)c3cc(C)oc3c2)cn1`, “inactive”.
With `Cc1onc(-c2ccccc2)c1-c1ccc(S(N)(=O)=O)cc1`, the Potency entry is “inactive”.
The same measure, in the same setting: the same measure for `COC(=O)/C=C/C(=O)OC`: “inactive”; for `Nc1ccn([C@@H]2O[C@H](CO)[C@@H](O)C2O)c(=O)n1` (stereo not given in full): 0.0525 µM (active); for `Cc1cc2cc(Oc3ccnc(Nc4cccc(CS(=O)(=O)NCCN(C)C)c4)n3)ccc2[nH]1`: 16.6 µM (active).
Consider `COCCNc1cc(NC(=O)N2CCCc3cc(CN4CCN(C)CC4=O)c(C=O)nc32)ncc1C#N`, for which the viability (% of control) was 95.1% [at 8.46 µM] (inactive).
For `O=C(CO)N1CCC(c2[nH]nc(-c3ccc(Cl)cc3)c2-c2ccncn2)CC1`, the Potency entry was “inactive”.
Still for that read-out and setting: with `Cn1cc(CNCC2CCN(c3ncc(C(=O)NO)cn3)CC2)c2ccccc21` the figure was 0.332 µM (active).
Still for that read-out and setting: the same measure for `Cn1cc(/C=C/C(=O)c2cccc(F)c2)cc1/C=C/C(=O)NO`: 11.8 µM (active).
On the same count and under the same terms, the same measure for `CN1CCN(c2cccc(Nc3nc4c(-c5ccc(S(C)(=O)=O)cc5)cccn4n3)c2)CC1`: 13.2 µM (active); for `O=C(NOCCO)c1ccc2cncn2c1Nc1ccc(I)cc1F`: 1.66 µM (active); for `Cc1ccc([C@@H]2O[C@H](CO)[C@@H](O)[C@H](O)[C@H]2O)cc1Cc1ccc(-c2ccc(F)cc2)s1`: “inactive”.
For `N#Cc1cccnc1N1CCN(C(=O)c2cccc(Cc3n[nH]c(=O)c4ccccc34)c2)CC1`, the Potency was 0.132 µM (active).
Still for that read-out and setting: with `Cc1cc(C)c2c(c1)[C@@H](N(Cc1cc(C(F)(F)F)cc(C(F)(F)F)c1)c1nnn(C)n1)CCCN2CC1CCC(C(=O)O)CC1` (stereo not given in full) the entry was “inactive”; with `N#C/C(=C(/N)Sc1ccc(N)cc1)c1ccccc1C(F)(F)F`, 16.6 µM (active).
As to `CC(C)NC(=O)COc1cccc(-c2nc(Nc3ccc4[nH]ncc4c3)c3ccccc3n2)c1`, the Potency was 16.6 µM (active).
Same read-out and setting: the same measure for `CCOC(=N)c1nc2ccc3ncnc(Nc4cc(F)c(F)cc4Cl)c3c2s1`: 6.61 µM (active); for `COc1ccc(C(=O)CC2(O)C(=O)Nc3c(Cl)ccc(Cl)c32)cc1` (stereo not given): 1.86 µM (active); for `CN1C(C(=O)Nc2ccccn2)=C(O)c2sccc2S1(=O)=O`: “inactive”.
For the molecule `CN(C)Cc1ccc(-c2nc3cccc4c3n2CCNC4=O)cc1`, the Potency was 23.5 µM (active).
Same read-out and setting: the same measure for `CC(C)c1ccc(Cn2ccc3c4c(N)nc(NC5CC5)nc4ccc32)cc1`: 1.48 µM (active).
On to `c1ccc2c(Cc3c[nH]c4ccccc34)c[nH]c2c1`, for which the Potency entry is “inactive”.
As for `CCCCOc1ccc(CC(=O)NO)cc1`, the Potency is 23.5 µM (active).
With `O=C1OC(COc2ccccc2[N+](=O)[O-])CC1Cc1ccccc1` (stereo not given), the Potency result was “inactive”.
Same read-out and setting: with `COc1cc(/C=C/C(=O)CC(=O)/C=C/c2ccc(O)c(OC)c2)ccc1O` the figure was 18.6 µM (active); with `O=C(NO)c1ccc(C2=Nc3ccccc3Oc3ccccc32)cc1`, 4.68 µM (active).
For the molecule `C=CC(=O)Nc1cc(N2CCN(CC)CC2)ccc1Nc1cc(N(C)C(=O)Nc2c(Cl)c(OC)cc(OC)c2Cl)ncn1`, the Potency result is “inactive”.
For the molecule `CC(C)c1c(-c2ccccc2)nc2c(C#N)c[nH]n2c1=O`, the Potency result is “inactive”.
The same measure, in the same setting: with `CCN1CCN(Cc2ccc(NC(=O)c3ccc(C)c(/C=C/c4cnc5[nH]ccc5c4OC)c3)cc2C(F)(F)F)CC1` the figure was 2.95 µM (active).
As for `COC1=C(OC)C(=O)C(C/C=C(\C)CC/C=C(\C)CC/C=C(\C)CC/C=C(/C)CC/C=C(\C)CC/C=C(\C)CC/C=C(\C)CC/C=C(\C)CC/C=C(\C)CCC=C(C)C)=C(C)C1=O`, the Potency result is “inactive”.
In the case of `COCCNCCCn1c(C(=O)CF)c(-c2ccc(C)cc2)c2c(N)ncnc21`, the Potency entry was “inactive”.
`CCCc1cc(C)[nH]c(=O)c1CNC(=O)c1cc(-c2ccc(N3CCN(C(C)C)CC3)nc2)cc2c1cnn2C(C)C`: the Potency is 14.8 µM (active).
The same measure, in the same setting: the same measure for `C=CC(=O)N1CC(N2CCN(C(=O)CNc3cc(C4(C)CC4)c(Cl)cc3O)CC2)C1`: “inactive”.
In the case of `COc1cc(C(=O)O)ccc1NC(=O)[C@@H]1N[C@@H](CC(C)(C)C)[C@](C#N)(c2ccc(Cl)cc2F)[C@H]1c1cccc(Cl)c1F`, the Potency is 0.833 µM (active).
For the molecule `CCCCN(CCCC)CCC(O)c1cc2c(Cl)cc(Cl)cc2c2cc(C(F)(F)F)ccc12` (stereo not given), the Potency is 29.5 µM (active).
The same measure, in the same setting: with `CCS(=O)(=O)Nc1ccc2[nH]c(O)c(C(=Nc3ccc(CN4CCCCC4)cc3)c3ccccc3)c2c1` the figure was 0.0934 µM (active).
